Records with an inconclusive call do not appear. The source made the active and inactive calls. Unless noted, calls come from the whole dose curve; as a rule, active = well fitted curve in the direction sought with a large enough effect; inconclusive = small, poorly fitted or top-dose-only effect, or another doubt; inactive = no such curve, though single readings can be large; an effect the other way counts as inactive or inconclusive.
Columns and labels:
[1] = qHTS Assay for Lipid Storage Modulators (AID 1519; calls by dose curve; for activity change, negative = inhibition: % is set by controls: 0 for no effect and ±100 for the full control effect); conditions: Drosophila S3 cells, BODIPY lipid droplet/cell ratio, laser cytometry, cells loaded with oleic acid; for activity change, negative = inhibition: at 57.5 µM (top of the series)
In short: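 Cells seeded at 5,000 per well were treated with compounds over a concentration series and loaded with oleic acid (400 uM, as added). Lipid droplet fluorescence (488 nm excitation, 500-530 nm channel) was read by laser-scanning cytometry and normalized to 20 uM Triacsin C.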

[2] = molecular target: DNA repair nuclease/redox regulator APEX1 (Homo sapiens) (UniProt P27695); test: qHTS Validation Assay for Inhibitors of the Human Apurinic/apyrimidinic Endonuclease 1 (APE1) (AID 1705; note: potency is the fitted concentration of half-maximal effect;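 for activity change, negative = inhibition: TAMRA fluorescence gain over two minutes as APE1 cuts a quenched THF abasic duplex; % is set by controls: 0 for no effect and ±100 for the full control effect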); conditions: purified APE1 endonuclease activity, fluorescence, titration; series mostly up to 57.1 µM
In short: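 Endonuclease activity of human APE1 is followed as dequenching when the enzyme incises a tetrahydrofuran abasic site in a short duplex labelled 5'-TAMRA/3'-BHQ-2 (50 nM final), after 15 min enzyme–compound preincubation at room temperature.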

[3] = Counterscreen for APE1 Inhibitors: Fluorescent Dye Displacement Validation Assay (AID 1707); conditions: fluorescent dye displacement from DNA; series mostly up to 57.1 µM;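 note: plate controls were ThO with dsDNA and no compound for no effect and ThO without dsDNA for full effect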
In short: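 Compounds are scored by their ability to displace Thiazole Orange (250 nM) from a 50 nM TAMRA-tagged duplex bearing a tetrahydrofuran abasic site. Buffer is 50 mM Tris-HCl pH7.5, 50mM NaCl, 2 mM MgCl2, 0.01% Tween-20.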

[4] = qHTS Assay for Modulators of Human Peripheral Myelin Protein 22 (PMP22) Expression/Activity (AID 1967; active = well fitted curve in the direction sought with a large enough effect in the signal ratio; the % refers to the signal ratio;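 note: 0% = untreated cells and 100% end not stated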); conditions: Cell-based PMP22 reporter, dual-color luciferase ratio, 0% = compound-free control cells, mouse Pmp22 promoter in mouse Schwann cells; series mostly up to 115 µM
In short: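 Quantitative HTS in a mouse Schwann cell line expressing dual click beetle luciferases: Pmp22 promoter (green) and control EF-alpha promoter (red). After 24h treatment, corrected green/red signal ratio gave %Activity relative to untreated cells.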

[5] = molecular target: Ferritin light chain (Equus caballus) (UniProt P02791); test: qHTS Validation Assay for Identification of Novel General Anesthetics (AID 2323); conditions: horse apoferritin, anesthetic-site fluorescent probe displacement; series mostly up to 76.9 µM; note: % is set by controls: 0 for no effect and ±100 for the full control effect
In short: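 Apoferritin from horse spleen (10 uM) was mixed with 1-aminoanthracene at 50% saturation in PBS, then compounds were added. After 10 min at room temperature, fluorescence was read (ex 380 nm, em 535 nm) and normalized to free-probe and complex controls.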

[6] = molecular target: ATP-dependent DNA helicase Q1 (Homo sapiens) (UniProt P46063); test: qHTS Validation Assay for Inhibitors of RecQ-Like Dna Helicase 1 (RECQ1) (AID 2353); conditions: recombinant RECQ1 helicase DNA unwinding assay; series mostly up to 25.6 µM; note: potency is the fitted concentration of half-maximal effect;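 for activity change, negative = inhibition: plate controls were DMSO vehicle for no effect and enzyme-free control for full effect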
In short: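 50 nM RECQ1T1 preincubated 15 min with compound in Tris pH 8.0 buffer with MgCl2, DTT, Tween-20 and 2.5 ug/ml poly(dI-dC); started with 200 nM TAMRA/BHQ-2 forked duplex and 2 mM ATP. Unwinding read as fluorescence (525/598 nm), two reads 2 h apart.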

[7] = molecular target: RecQ-like DNA helicase BLM (Homo sapiens) (UniProt P54132); test: qHTS Validation Assay for Inhibitors of Bloom's syndrome helicase (BLM) (AID 2364); conditions: BLM helicase DNA unwinding, fluorescence, in vitro; series mostly up to 57.1 µM;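 note: plate controls were DMSO vehicle for no effect and enzyme-free control for full effect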
In short: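 50 nM BLM preincubated 15 min at room temperature with compound in pH 8.0 Tris buffer containing 2.5 ug/ml poly(dI-dC); started with 200 nM TAMRA/BHQ-2 forked duplex and 2 mM ATP (final). Unwinding read as TAMRA fluorescence increase, two reads 2 h apart.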

[8] = Cytometric Cell-Based qHTS for Inhibitors of the mTORC1 Signaling Pathway in MEF (Tsc2-/-, p53-/-) Cells (AID 2660); conditions: mTORC1 pathway cytometry; series mostly up to 38.3 µM;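 note: percent of cells above a phospho-rpS6 to PI ratio cutoff in each well; plate controls were DMSO for no effect and rapamycin for full effect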
In short: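 Immunofluorescence qHTS of rpS6 Ser235/236 phosphorylation: MEFs (Tsc2-/-, p53-/-) treated 24 h, 37 C, in DMEM + 10% FBS. Alexa-488 signal normalized to PI count, referenced to rapamycin (7.5 nM) and DMSO; PI cell number recorded for viability.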

[9] = High Content Imaging Cell-Based qHTS for Inhibitors of the mTORC1 Signaling Pathway in MEF (Tsc2-/-, p53-/-) Cells (AID 2666); conditions: series mostly up to 38.3 µM;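 note: percent of cells scored positive for phospho-rpS6 Ser235/236 immunostaining by imaging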
In short: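 Phospho-rpS6 (Ser235/236) immunofluorescence, normalized and scored as % positive cells using rapamycin and DMSO controls, was read in empty-vector Tsc2-/-, p53-/- MEFs after 24 h compound exposure at 37 C; propidium iodide counted cells.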

[10] = qHTS for differential inhibitors of proliferation of Plasmodium falciparum line GB4 (AID 1816); conditions: Potency: Plasmodium falciparum GB4 proliferation inhibition; series mostly up to 28.7 µM;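 note: parasite growth measured after 72 h incubation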; note: potency is the fitted concentration of half-maximal effect;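 for activity change, negative = inhibition: 0% = vehicle DMSO and -100% = reference inhibitor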
[11] = qHTS for differential inhibitors of proliferation of Plasmodium falciparum line 3D7 (AID 1876); note: potency is the fitted concentration of half-maximal effect; conditions: P. falciparum 3D7 proliferation inhibition; series mostly up to 28.7 µM
[12] = qHTS for differential inhibitors of proliferation of Plasmodium falciparum line D10 (AID 1877); conditions: series mostly up to 28.7 µM;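 note: parasites grown with compound for 72 h before DNA staining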; note: potency is the fitted concentration of half-maximal effect;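 for activity change, negative = inhibition: plate controls were vehicle wells for no effect and reference inhibitor wells for full effect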
[13] = qHTS for differential inhibitors of proliferation of Plasmodium falciparum line Dd2 (AID 1882); conditions: Potency: Plasmodium falciparum Dd2 proliferation inhibition; series mostly up to 28.7 µM;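 note: compound exposure of 72 h on infected erythrocytes; plate controls were DMSO vehicle for no effect and 0.29 µM artemisinin for full effect; nearly all actives have a fitted effect of over 65% in size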
In short: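 SYBR Green I DNA fluorescence read-out, ex 485/em 535 nm. Signals were normalized to 0.29 uM artemisinin and DMSO wells, then corrected using vehicle-only plates flanking each stack. Parasite growth ran 72 h in erythrocytes before lysis.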

[14] = qHTS for differential inhibitors of proliferation of Plasmodium falciparum line W2 (AID 1883); conditions: Potency: Plasmodium falciparum W2 proliferation inhibition; series mostly up to 28.7 µM;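 note: parasites grown with compound for 72 h before lysis and staining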; note: potency is the fitted concentration of half-maximal effect;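 for activity change, negative = inhibition: 0% = vehicle wells and -100% = control inhibitor wells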
[15] = qHTS for differential inhibitors of proliferation of Plasmodium falciparum line HB3 (AID 1886); conditions: Potency: Plasmodium falciparum HB3 proliferation inhibition; series mostly up to 28.7 µM;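 note: parasites grown with compound for 72 h before SYBR Green readout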; note: potency is the fitted concentration of half-maximal effect;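 for activity change, negative = inhibition: plate controls were vehicle for no effect and reference inhibitor for full effect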
[16] = qHTS for differential inhibitors of proliferation of Plasmodium falciparum line 7G8 (AID 1815); conditions: Plasmodium falciparum 7G8 proliferation inhibition; series mostly up to 28.7 µM;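 note: parasite growth measured after three days of incubation; plate controls were vehicle wells for no effect and reference inhibitor wells for full effect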
[17] = molecular target: Endonuclease 4 (Escherichia coli (strain K12)) (UniProt P0A6C1); test: Counterscreen for APE1 Inhibitors: qHTS Validation Assay for Inhibitors of Endonuclease IV (AID 1708); note: % is set by controls: 0 for no effect and ±100 for the full control effect; conditions: E. coli endonuclease IV, DNA cleavage fluorescence; series mostly up to 57.1 µM
In short: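 Cleavage of a quenched abasic-site DNA duplex (50 nM, 5'-TAMRA, 3'-BHQ-2) by 2 nM enzyme is followed as fluorescence increase. Compounds are preincubated with enzyme 15 min at room temperature before substrate addition.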

[18] = measured here: cell count channel max response
[19] = measured here: lipid channel max response

Sequence of DNA repair nuclease/redox regulator APEX1 (Homo sapiens) (P27695 whole entry, looked up): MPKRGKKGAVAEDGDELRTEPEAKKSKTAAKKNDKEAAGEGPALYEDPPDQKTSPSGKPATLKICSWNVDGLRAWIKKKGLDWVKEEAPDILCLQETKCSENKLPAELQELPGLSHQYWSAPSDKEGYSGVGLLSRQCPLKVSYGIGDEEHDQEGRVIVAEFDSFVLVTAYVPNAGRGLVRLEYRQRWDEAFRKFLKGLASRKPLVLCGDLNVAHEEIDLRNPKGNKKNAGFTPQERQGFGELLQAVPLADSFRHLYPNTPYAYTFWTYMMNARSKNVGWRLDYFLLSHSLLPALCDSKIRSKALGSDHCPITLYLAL
Sequence of ATP-dependent DNA helicase Q1 (Homo sapiens) (P46063 whole entry, looked up): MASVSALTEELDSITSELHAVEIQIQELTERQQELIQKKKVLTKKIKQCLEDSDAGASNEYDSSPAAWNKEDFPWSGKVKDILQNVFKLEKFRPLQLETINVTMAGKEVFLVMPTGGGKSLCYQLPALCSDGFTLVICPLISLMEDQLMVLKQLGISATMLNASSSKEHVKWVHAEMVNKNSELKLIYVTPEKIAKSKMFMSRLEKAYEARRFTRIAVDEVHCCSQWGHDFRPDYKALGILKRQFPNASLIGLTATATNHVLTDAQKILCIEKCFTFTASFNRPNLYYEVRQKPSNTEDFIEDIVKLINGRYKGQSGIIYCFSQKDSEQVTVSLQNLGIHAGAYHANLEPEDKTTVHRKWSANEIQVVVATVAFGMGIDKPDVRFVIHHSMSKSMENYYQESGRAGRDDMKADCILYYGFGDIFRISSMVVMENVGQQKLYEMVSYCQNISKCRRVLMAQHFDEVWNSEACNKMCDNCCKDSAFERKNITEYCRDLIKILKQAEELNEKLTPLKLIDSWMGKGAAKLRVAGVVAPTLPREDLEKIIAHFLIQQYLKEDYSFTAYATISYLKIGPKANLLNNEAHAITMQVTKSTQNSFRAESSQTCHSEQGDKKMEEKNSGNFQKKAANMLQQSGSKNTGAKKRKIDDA
Sequence of RecQ-like DNA helicase BLM (Homo sapiens) (P54132 whole entry, looked up): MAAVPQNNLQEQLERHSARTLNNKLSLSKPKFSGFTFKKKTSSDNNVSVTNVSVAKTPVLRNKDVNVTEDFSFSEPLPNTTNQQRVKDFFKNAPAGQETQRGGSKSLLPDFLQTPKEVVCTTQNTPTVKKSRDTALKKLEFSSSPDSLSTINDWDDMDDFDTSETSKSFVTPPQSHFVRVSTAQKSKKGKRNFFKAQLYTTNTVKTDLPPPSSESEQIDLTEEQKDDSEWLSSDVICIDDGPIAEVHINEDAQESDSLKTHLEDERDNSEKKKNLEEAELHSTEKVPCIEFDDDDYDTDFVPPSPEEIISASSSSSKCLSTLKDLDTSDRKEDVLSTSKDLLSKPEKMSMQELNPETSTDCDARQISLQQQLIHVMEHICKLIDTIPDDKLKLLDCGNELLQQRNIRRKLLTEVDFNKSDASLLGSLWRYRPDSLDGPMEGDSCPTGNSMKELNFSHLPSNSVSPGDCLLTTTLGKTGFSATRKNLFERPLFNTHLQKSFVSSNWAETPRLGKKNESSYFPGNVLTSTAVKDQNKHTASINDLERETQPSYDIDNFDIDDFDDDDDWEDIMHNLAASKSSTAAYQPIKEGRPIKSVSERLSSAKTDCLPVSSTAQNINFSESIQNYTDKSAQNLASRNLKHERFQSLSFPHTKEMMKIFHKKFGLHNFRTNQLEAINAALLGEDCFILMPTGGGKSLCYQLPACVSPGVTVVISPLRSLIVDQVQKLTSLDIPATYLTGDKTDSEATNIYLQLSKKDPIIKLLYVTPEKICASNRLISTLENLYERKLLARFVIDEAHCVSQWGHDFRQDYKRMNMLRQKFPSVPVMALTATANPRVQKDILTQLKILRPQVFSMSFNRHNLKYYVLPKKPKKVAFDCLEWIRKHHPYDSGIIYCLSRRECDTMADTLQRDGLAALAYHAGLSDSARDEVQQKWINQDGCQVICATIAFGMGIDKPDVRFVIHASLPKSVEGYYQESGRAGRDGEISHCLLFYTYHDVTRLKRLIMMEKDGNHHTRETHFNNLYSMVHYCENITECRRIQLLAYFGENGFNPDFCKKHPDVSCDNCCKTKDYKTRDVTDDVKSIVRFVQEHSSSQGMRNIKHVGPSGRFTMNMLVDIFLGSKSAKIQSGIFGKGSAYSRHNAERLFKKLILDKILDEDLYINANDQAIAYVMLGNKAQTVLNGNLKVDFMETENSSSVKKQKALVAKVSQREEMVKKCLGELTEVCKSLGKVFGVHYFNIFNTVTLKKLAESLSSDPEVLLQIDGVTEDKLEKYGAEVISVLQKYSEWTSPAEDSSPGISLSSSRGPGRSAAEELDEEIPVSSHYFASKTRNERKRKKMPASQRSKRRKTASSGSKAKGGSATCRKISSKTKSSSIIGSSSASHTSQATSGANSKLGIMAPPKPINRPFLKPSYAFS
Sequence of Ferritin light chain (Equus caballus) (P02791 2-175 limits assumed): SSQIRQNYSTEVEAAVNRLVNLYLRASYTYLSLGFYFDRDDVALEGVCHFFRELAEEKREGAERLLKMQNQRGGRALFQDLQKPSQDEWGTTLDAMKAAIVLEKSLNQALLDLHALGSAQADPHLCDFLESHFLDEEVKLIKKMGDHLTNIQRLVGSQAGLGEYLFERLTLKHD

CN1[C@@H](CC(=O)c2ccccc2)CCC[C@H]1C[C@H](O)c1ccccc1
inactive: activity change, negative = inhibition [1] -1.25% | Potency [2] | Potency [3] | outcome [4] | Potency [5] | Potency [6] | Potency [7] | outcome [8] | Potency [9]
23.7%: max response [1, 19]
24.6%: max response [1, 18]

C=C/C(C)=C/[C@@]1(C)SC(=O)C(C)=C1O
34%: max response [1, 19]
inactive: activity change, negative = inhibition [1] 0.111% | Potency [3] | Potency [10] | Potency [11] | Potency [12] | Potency [13] | Potency [14] | Potency [15] | outcome [4] | Potency [5]
30.8%: max response [1, 18]
active: Potency [2] 1 µM | Potency [6] 8.91 µM

NCCCCCCCCCCN
inactive: activity change, negative = inhibition [1] -1.41% | Potency [2] | Potency [3] | Potency [16] | Potency [10] | Potency [11] | Potency [12] | Potency [13] | Potency [15] | outcome [4] | Potency [5] | Potency [6] | Potency [7] | Potency [9]
42.6%: max response [1, 19]
42.1%: max response [1, 18]

CN(C)c1nc(N)c(C(=O)N=C(N)N)nc1Cl
-31.1%: max response [1, 19]
-30.3%: max response [1, 18]
inactive: activity change, negative = inhibition [1] 1.32% | Potency [2] | Potency [3] | Potency [13] | outcome [4] | Potency [5] | Potency [6] | Potency [7] | outcome [8] | Potency [9]
active: Potency [10] 12.6 µM | Potency [11] 10 µM | Potency [12] 11.2 µM | Potency [14] 12.6 µM | Potency [15] 12.6 µM

CCCCCCCCCCCCCCCC(=O)NCC(COP(=O)([O-])OCC[N+](C)(C)C)OCC (stereo not given)
-22.8%: max response [1, 18]
-25%: max response [1, 19]
inactive: activity change, negative = inhibition [1] -0.558% | Potency [2] | Potency [17] | Potency [16] | Potency [11] | Potency [12] | Potency [13] | Potency [15] | outcome [4] | Potency [6] | outcome [8] | Potency [9]

COc1cccc(C(=O)NCCN2CCN(c3ccc(Cl)cc3)CC2)c1
inactive: activity change, negative = inhibition [1] -1.54% | Potency [2] | Potency [3] | Potency [10] | Potency [13] | Potency [15] | Potency [5] | Potency [6] | Potency [7] | outcome [8] | Potency [9]
-18.1%: max response [1, 19]
-16.3%: max response [1, 18]
active: Potency [14] 14.1 µM

Cc1ccccc1CNc1ncnc2c1ncn2C1OC(CO)C(O)C1O (stereo not given)
-22.5%: max response [1, 18]
inactive: activity change, negative = inhibition [1] 0.209% | Potency [2] | Potency [16] | Potency [10] | Potency [11] | Potency [12] | Potency [13] | Potency [14] | Potency [15] | Potency [5] | Potency [6] | Potency [9]
-21.9%: max response [1, 19]
